Measurements from the supplement of paper PMC13380429.

Columns and labels:
[1] = test system: Vero E6 infected with SARS-CoV-2; assay: morphology score (similarity to uninfected cells); higher = more like uninfected cells; conditions: 24 h
[2] = test system: Vero E6 infected with SARS-CoV-2; assay: SARS-CoV-2 infection rate relative to infected DMSO; higher = more infection, active = 60 or less; conditions: 24 h

| Compound | morphology score [1] | SARS-CoV-2 infection rate [2] |
| --- | --- | --- |
| Nc1nc(N)nc(NC2CC2)n1 [cyromazine] (10 µM) | 0.128 | 86.5% (inactive) |
| C[C@H](NC[C@H](O)CP(=O)(O)Cc1ccccc1)c1ccc(Cl)c(Cl)c1 (10 µM) | 0.127 | 106% (inactive) |
| CN1C(=O)N(c2ccc(C#N)c(C(F)(F)F)c2)C(=O)[C@]1(CO)c1ccccc1 [GLPG0492-R-enantiomer] (10 µM) | -0.00354 | 104% (inactive) |
| COc1cc(N)c(Cl)cc1C(=O)CCC1CCN(CCNS(C)(=O)=O)CC1 (10 µM) | 0.0872 | 97.5% (inactive) |
